Source: the supplement of paper PMC6555819

Tests used:
Test in all cases: PBM binding z-score (relative to random genomic background probes); higher = stronger binding; sequences stand for … in GC…GCGATTGACAGCGTAGAATGAAGG
[1] = test system: FXR:RXRa (NR concentration 270 nM, RXRa partner concentration 90 nM)
Outline: (§1)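 The probes on custom Agilent 4×180K protein-binding microarrays were double-stranded, with 34-nt variable regions bearing direct-repeat seeds, single-nucleotide variants, half-site ablations and random human genomic background sequences. Incubation lasted 1 h with ligand-free nuclear receptor dimers in PBS pH 7.4, 2% milk, 0.02% Triton X-100, 1 mM DTT, 0.2 mg/mL BSA and 0.4 mg/ml salmon testes DNA. Antibodies against each partner (one per run) detected bound dimers, and fluorescence scans were regression-normalized. Binding z-scores take the random background probes as reference.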

[2] = test system: LXRa:RXRa (NR concentration 270 nM, RXRa partner concentration 90 nM)
Outline: as §1

[3] = test system: LXRa homodimer (NR concentration 270 nM)
Outline: as §1

[4] = test system: LXRb:RXRa (NR concentration 270 nM, RXRa partner concentration 90 nM)
Outline: as §1

[5] = test system: LXRb homodimer (NR concentration 270 nM)
Outline: as §1

[6] = test system: PPARa:RXRa (NR concentration 270 nM, RXRa partner concentration 90 nM)
Outline: as §1

[7] = test system: PPARg:RXRa (NR concentration 180 nM, RXRa partner concentration 90 nM)
Outline: as §1

[8] = test system: PPARg:RXRa 270nM:90nM, anti-RXR (NR concentration 270 nM, RXRa partner concentration 90 nM)
Outline: as §1

[9] = test system: PPARg:RXRa 30nM:10nM, anti-RXR (NR concentration 30 nM, RXRa partner concentration 10 nM)
Outline: as §1

[10] = test system: PPARg:RXRa 90nM:30nM, anti-RXR (NR concentration 90 nM, RXRa partner concentration 30 nM)
Outline: as §1

[11] = test system: PPARg:RXRa DBDmut IVT, anti-RXR (DBD mutation: RXRa K156A/R161A, NR concentration 270 nM, RXRa partner concentration 90 nM)
Outline: as §1

[12] = test system: PPARg:RXRa IVT, anti-PPARg (NR concentration 270 nM, RXRa partner concentration 90 nM)
Outline: as §1

[13] = test system: PPARg DBDmut:RXRa IVT, anti-PPARg (DBD mutation: PPARg1 K132A/R137A, NR concentration 270 nM, RXRa partner concentration 90 nM)
Outline: as §1

[14] = test system: PPARg DBDmut IVT, anti-PPARg (DBD mutation: PPARg1 K132A/R137A, NR concentration 270 nM)
Outline: as §1

[15] = test system: PPARg homodimer (NR concentration 180 nM)
Outline: as §1

[16] = test system: PXR:RXRa (NR concentration 270 nM, RXRa partner concentration 90 nM)
Outline: as §1

[17] = test system: PXR homodimer (NR concentration 270 nM)
Outline: as §1

[18] = test system: RARa:RXR (NR concentration 270 nM, RXRa partner concentration 90 nM)
Outline: as §1

[19] = test system: RARa homodimer (NR concentration 270 nM)
Outline: as §1

[20] = test system: RARb:RXRa (NR concentration 270 nM, RXRa partner concentration 90 nM)
Outline: as §1

Sequence | PBM binding z-score [1] | PBM binding z-score [2] | PBM binding z-score [3] | PBM binding z-score [4] | PBM binding z-score [5] | PBM binding z-score [6] | PBM binding z-score [7] | PBM binding z-score [8] | PBM binding z-score [9] | PBM binding z-score [10] | PBM binding z-score [11] | PBM binding z-score [12] | PBM binding z-score [13] | PBM binding z-score [14] | PBM binding z-score [15] | PBM binding z-score [16] | PBM binding z-score [17] | PBM binding z-score [18] | PBM binding z-score [19] | PBM binding z-score [20]
GCATATAGGTAATAGAAGGTGAAAGTCCGATTGT | 0.555 | 1.95 | 0.235 | 0.582 | -0.597 | 1.78 | 1.24 | 1.35 | 0.321 | 0.9 | 3.98 | 3.21 | 0.445 | 0.104 | 0.675 | 0.246 | 0.153 | 0.961 | 0.689 | 0.402
GTGACTGGGGCATCAGCAGGTTACCATAACTTAA | 0.0842 | 0.236 | -0.049 | 0.942 | -0.399 | 1.75 | 1.86 | 1.89 | 0.217 | 0.996 | 4.3 | 4.9 | 0.566 | 0.266 | 0.222 | 0.254 | 0.042 | 0.669 | -0.0196 | 1.09
CAAACTAGGTCGCGAAAGGTCAAAGTCGAATGAC | 6.26 | 6.45 | 5.69 | 5.96 | 1.92 | 6.03 | 7.96 | 6.66 | 4.55 | 6.34 | 6.96 | 7.13 | 1.26 | 1.98 | 3.65 | 6.52 | 2.13 | 6.77 | 2.38 | 5.01
CGAACTAGGTCATTGACAGGATAGTGAATAGTAA | 4.3 | 2.82 | 0.355 | 2.01 | -0.145 | 4.83 | 7.71 | 6.36 | 3.54 | 5.85 | 7.87 | 8.1 | 4.08 | 2.22 | 1.94 | 1.25 | 0.363 | 1.88 | 0.385 | 3.59
TCATATAGGTAAAAGGTGAAAATCGGTGTGGTAA | 2.32 | 2.08 | 0.347 | 2.14 | 0.2 | 5.34 | 9.36 | 8.69 | 8.68 | 9.26 | 5.1 | 5.08 | 1.43 | 0.511 | 2.07 | 1.97 | 0.321 | 3.05 | 1.48 | 1.78
CGTCCAAGGTCAGAGGGGTCAGTGAATGCCGAGT | 6.36 | 4.81 | 1.33 | 4.54 | 0.592 | 5.12 | 4.33 | 4.71 | 1.43 | 3.39 | 2.84 | 3.28 | -0.262 | 0.193 | 5.46 | 6.03 | 9.87 | 6.26 | 2.33 | 5.24
TCTGCTAGGTCAACGATGGTCAGCTAGTCTGCTA | 3.29 | 2.53 | -0.369 | 1.39 | -0.445 | 3.44 | 2.46 | 2.9 | 1.75 | 2.53 | 3.64 | 4.26 | -0.411 | -0.961 | 0.415 | 1.42 | -1.07 | 2.26 | -1.08 | 4.06
